# Measured values taken from PubChem BioAssay AID1159580 (chemical genetic matrix, 2015).
# Out of some 5,500 compounds screened, about 2,000 (36%) were called active. About 18% were inconclusive and are not listed. The list shows a part of the results. A number with no mark means an inactive call. Cut-off read from the data, not from the text of the source: active = normalized growth mostly below about 0.91 (no sharp cut-off); inconclusive = no clear call, values can overlap the other calls; inactive = mostly above about 0.92.
# Test: chemical genetic growth profiling, strain panel (AID 1159580);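 note: tested at 20 µM; growth read once vehicle control cultures reached saturation at 30 °C; 1 = growth at the plate median or of vehicle wells; lower values mean less growth of the strain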
# Conditions: growth OD
# [1] = S. cerevisiae deletion strains, locus YHR030C, strain SLT2, hits give low values
structure (smiles),measurement,setting,value
O=C1ON=C(CSc2ccccc2)/C1=C/c1ccc(Cl)cc1,normalized growth,"S. cerevisiae deletion strains, locus YAL013W, strain DEP1, hits give low values",0.0593 (active)
same,normalized growth,"S. cerevisiae deletion strains, locus YBR229C, strain ROT2, hits give low values",0.0605 (active)
same,normalized growth,"S. cerevisiae deletion strains, locus YDL101C, strain DUN1, hits give low values",0.0787 (active)
same,normalized growth,"S. cerevisiae deletion strains, locus YDR150W, strain NUM1, hits give low values",0.0599 (active)
same,normalized growth,"S. cerevisiae deletion strains, locus YEL061C, strain CIN8, hits give low values",0.215 (active)
same,normalized growth,"S. cerevisiae deletion strains, locus YGR078C, strain PAC10, hits give low values",0.0528 (active)
same,normalized growth,"S. cerevisiae deletion strains, locus YGR229C, strain SMI1, hits give low values",0.522 (active)
same,normalized growth,[1],0.0755 (active)
same,normalized growth,"S. cerevisiae deletion strains, locus YHR087W, strain rtc3, hits give low values",0.0592 (active)
same,normalized growth,"S. cerevisiae deletion strains, locus YJR043C, strain POL32, hits give low values",0.0516 (active)
same,normalized growth,"S. cerevisiae deletion strains, locus YJR075W, strain HOC1, hits give low values",0.0832 (active)
same,normalized growth,"S. cerevisiae deletion strains, locus YKL190W, strain CNB1, hits give low values",0.201 (active)
same,normalized growth,"S. cerevisiae deletion strains, locus YLR039C, strain RIC1, hits give low values",0.283 (active)
same,normalized growth,"S. cerevisiae deletion strains, locus YLR058C, strain SHM2 (second series), hits give low values",0.0598 (active)
same,normalized growth,"S. cerevisiae deletion strains, locus YLR085C, strain ARP6, hits give low values",0.0742 (active)
same,normalized growth,"S. cerevisiae deletion strains, locus YLR262C, strain YPT6, hits give low values",0.324 (active)
same,normalized growth,"S. cerevisiae deletion strains, locus YML094W, strain GIM5, hits give low values",0.343 (active)
same,normalized growth,"S. cerevisiae deletion strains, locus YMR219W, strain ESC1, hits give low values",0.0677 (active)
same,normalized growth,"S. cerevisiae deletion strains, locus YMR263W, strain SAP30, hits give low values",0.0516 (active)
same,normalized growth,"S. cerevisiae deletion strains, locus YNL153C, strain GIM3, hits give low values",0.0589 (active)
same,normalized growth,"S. cerevisiae deletion strains, locus YNL298W, strain CLA4 (second series), hits give low values",0.155 (active)
same,normalized growth,"S. cerevisiae deletion strains, locus YNL322C, strain KRE1, hits give low values",0.0609 (active)
same,normalized growth,"S. cerevisiae deletion strains, locus YNR030W, strain Alg12, hits give low values",0.101 (active)
same,normalized growth,"S. cerevisiae deletion strains, locus YPL055C, strain LGE1, hits give low values",0.0724 (active)
same,normalized growth,"S. cerevisiae deletion strains, locus YPL241C, strain CIN2, hits give low values",0.0913 (active)
same,normalized growth,"S. cerevisiae deletion strains, locus YPR135W, strain CTF4, hits give low values",0.161 (active)
same,normalized growth,"S. cerevisiae strains, strain wild type, hits give low values",0.337 (active)
COc1cccc2c1C(=O)c1c(O)c3c(c(O)c1C2=O)C[C@@](O)(C(=O)CO)C[C@@H]3OC1C[C@H](N)[C@H](O)[C@H](C)O1 (stereo not given in full),normalized growth,"S. cerevisiae deletion strains, locus YAL021C, strain ccr4, hits give low values",0.166 (active)
same,normalized growth,"S. cerevisiae deletion strains, locus YAL026C, strain drs2, hits give low values",0.696 (active)
same,normalized growth,"S. cerevisiae deletion strains, locus YAL030W, strain snc1, hits give low values",0.691 (active)
same,normalized growth,"S. cerevisiae deletion strains, locus YBL061C, strain skt5, hits give low values",0.708 (active)
same,normalized growth,"S. cerevisiae deletion strains, locus YBR009C, strain hhf1, hits give low values",0.282 (active)
same,normalized growth,"S. cerevisiae deletion strains, locus YBR023C, strain chs3, hits give low values",0.676 (active)
same,normalized growth,"S. cerevisiae deletion strains, locus YBR171W, strain sec66, hits give low values",0.928
same,normalized growth,"S. cerevisiae deletion strains, locus YBR231C, strain swc5, hits give low values",0.342 (active)
same,normalized growth,"S. cerevisiae deletion strains, locus YBR279W, strain paf1, hits give low values",0.681 (active)
same,normalized growth,"S. cerevisiae deletion strains, locus YCL011C, strain gbp2, hits give low values",0.636 (active)
same,normalized growth,"S. cerevisiae deletion strains, locus YCL016C, strain dcc1, hits give low values",0.37 (active)
same,normalized growth,"S. cerevisiae deletion strains, locus YCL069W, strain vba3, hits give low values",0.718 (active)
same,normalized growth,"S. cerevisiae deletion strains, locus YCR088W, strain abp1, hits give low values",0.767 (active)
same,normalized growth,"S. cerevisiae deletion strains, locus YDL005C, strain med2, hits give low values",0.701 (active)
same,normalized growth,"S. cerevisiae deletion strains, locus YDL040C, strain nat1, hits give low values",0.762 (active)
same,normalized growth,"S. cerevisiae deletion strains, locus YDR001C, strain nth1, hits give low values",0.878 (active)
same,normalized growth,"S. cerevisiae deletion strains, locus YDR069C, strain doa4, hits give low values",0.595 (active)
same,normalized growth,"S. cerevisiae deletion strains, locus YDR137W, strain rgp1, hits give low values",0.572 (active)
same,normalized growth,"S. cerevisiae deletion strains, locus YDR159W, strain sac3, hits give low values",0.221 (active)
same,normalized growth,"S. cerevisiae deletion strains, locus YDR195W, strain ref2",1.23 [resistant] (active)
same,normalized growth,"S. cerevisiae deletion strains, locus YDR297W, strain sur2, hits give low values",0.606 (active)
same,normalized growth,"S. cerevisiae deletion strains, locus YDR334W, strain swr1, hits give low values",0.337 (active)
same,normalized growth,"S. cerevisiae deletion strains, locus YDR335W, strain msn5, hits give low values",0.431 (active)
same,normalized growth,"S. cerevisiae deletion strains, locus YDR392W, strain spt3, hits give low values",0.919
same,normalized growth,"S. cerevisiae deletion strains, locus YEL003W, strain gim4, hits give low values",0.603 (active)
same,normalized growth,"S. cerevisiae deletion strains, locus YEL037C, strain rad23, hits give low values",0.864 (active)
same,normalized growth,"S. cerevisiae deletion strains, locus YEL061C, strain CIN8 (second series), hits give low values",0.607 (active)
same,normalized growth,"S. cerevisiae deletion strains, locus YER015W, strain faa2, hits give low values",0.49 (active)
same,normalized growth,"S. cerevisiae deletion strains, locus YER016W, strain bim1, hits give low values",0.481 (active)
same,normalized growth,"S. cerevisiae deletion strains, locus YER111C, strain swi4, hits give low values",0.766 (active)
same,normalized growth,"S. cerevisiae deletion strains, locus YER155C, strain BEM2 (second series), hits give low values",0.515 (active)
same,normalized growth,"S. cerevisiae deletion strains, locus YFR010W, strain ubp6, hits give low values",0.65 (active)
same,normalized growth,"S. cerevisiae deletion strains, locus YGL167C, strain pmr1, hits give low values",0.905 (active)
same,normalized growth,"S. cerevisiae deletion strains, locus YGL173C, strain kem1, hits give low values",1.01
same,normalized growth,"S. cerevisiae deletion strains, locus YGL227W, strain vid30, hits give low values",0.429 (active)
same,normalized growth,"S. cerevisiae deletion strains, locus YGL240W, strain doc1, hits give low values",0.246 (active)
same,normalized growth,"S. cerevisiae deletion strains, locus YGL253W, strain hxk2, hits give low values",0.247 (active)
same,normalized growth,"S. cerevisiae deletion strains, locus YHR013C, strain ard1, hits give low values",0.35 (active)
same,normalized growth,"S. cerevisiae deletion strains, locus YHR027C, strain rpn1, hits give low values",0.496 (active)
same,normalized growth,[1],0.778 (active)
same,normalized growth,"S. cerevisiae deletion strains, locus YHR079C, strain IRE1, hits give low values",0.79 (active)
same,normalized growth,"S. cerevisiae deletion strains, locus YHR142W, strain chs7, hits give low values",0.538 (active)
same,normalized growth,"S. cerevisiae deletion strains, locus YJL092W, strain hpr5, hits give low values",0.691 (active)
same,normalized growth,"S. cerevisiae deletion strains, locus YJL095W, strain BCK1 (second series), hits give low values",0.622 (active)
same,normalized growth,"S. cerevisiae deletion strains, locus YJL095W, strain BCK1, hits give low values",0.781 (active)
same,normalized growth,"S. cerevisiae deletion strains, locus YJL115W, strain asf1, hits give low values",0.319 (active)
same,normalized growth,"S. cerevisiae deletion strains, locus YJL129C, strain trk1, hits give low values",0.138 (active)
same,normalized growth,"S. cerevisiae deletion strains, locus YJL154C, strain vps35, hits give low values",0.732 (active)
same,normalized growth,"S. cerevisiae deletion strains, locus YJL164C, strain tpk1, hits give low values",0.439 (active)
same,normalized growth,"S. cerevisiae deletion strains, locus YJL166W, strain qcr8, hits give low values",0.302 (active)
same,normalized growth,"S. cerevisiae deletion strains, locus YJL187C, strain SWE1, hits give low values",0.643 (active)
same,normalized growth,"S. cerevisiae deletion strains, locus YJR066W, strain TOR1, hits give low values",0.787 (active)
same,normalized growth,"S. cerevisiae deletion strains, locus YKL160W, strain elf1, hits give low values",0.56 (active)
same,normalized growth,"S. cerevisiae deletion strains, locus YKR026C, strain gcn3, hits give low values",0.849 (active)
same,normalized growth,"S. cerevisiae deletion strains, locus YKR091W, strain srl3, hits give low values",0.869 (active)
same,normalized growth,"S. cerevisiae deletion strains, locus YLL001W, strain dnm1, hits give low values",0.545 (active)
same,normalized growth,"S. cerevisiae deletion strains, locus YLL026W, hits give low values",0.623 (active)
same,normalized growth,"S. cerevisiae deletion strains, locus YLL041C, strain sdh2, hits give low values",0.602 (active)
same,normalized growth,"S. cerevisiae deletion strains, locus YLR027C, strain aat2, hits give low values",0.543 (active)
same,normalized growth,"S. cerevisiae deletion strains, locus YLR113W, strain HOG1, hits give low values",0.779 (active)
same,normalized growth,"S. cerevisiae deletion strains, locus YLR221C, strain rsa3, hits give low values",0.475 (active)
same,normalized growth,"S. cerevisiae deletion strains, locus YLR258W, strain gsy2, hits give low values",0.565 (active)
same,normalized growth,"S. cerevisiae deletion strains, locus YLR262C, strain YPT6 (second series), hits give low values",0.533 (active)
same,normalized growth,"S. cerevisiae deletion strains, locus YLR320W, strain mms22, hits give low values",0.176 (active)
same,normalized growth,"S. cerevisiae deletion strains, locus YLR342W, strain FKS1, hits give low values",0.622 (active)
same,normalized growth,"S. cerevisiae deletion strains, locus YLR357W, strain rsc2, hits give low values",0.49 (active)
same,normalized growth,"S. cerevisiae deletion strains, locus YLR370C, strain arc18, hits give low values",0.902 (active)
same,normalized growth,"S. cerevisiae deletion strains, locus YLR384C, strain iki3, hits give low values",0.651 (active)
same,normalized growth,"S. cerevisiae deletion strains, locus YML120C, strain ndi1, hits give low values",0.676 (active)
same,normalized growth,"S. cerevisiae deletion strains, locus YMR058W, strain fet3, hits give low values",0.509 (active)
same,normalized growth,"S. cerevisiae deletion strains, locus YMR129W, hits give low values",0.828 (active)
same,normalized growth,"S. cerevisiae deletion strains, locus YMR205C, strain PFK2, hits give low values",0.513 (active)
same,normalized growth,"S. cerevisiae deletion strains, locus YMR231W, strain pep5, hits give low values",0.246 (active)
same,normalized growth,"S. cerevisiae deletion strains, locus YNL071W, strain lat1, hits give low values",0.272 (active)
same,normalized growth,"S. cerevisiae deletion strains, locus YNL183C, strain NPR1, hits give low values",0.801 (active)
same,normalized growth,"S. cerevisiae deletion strains, locus YNL209W, strain ssb2, hits give low values",0.656 (active)
same,normalized growth,"S. cerevisiae deletion strains, locus YNL248C, strain rpa49, hits give low values",0.107 (active)
same,normalized growth,"S. cerevisiae deletion strains, locus YNL322C, strain KRE1 (second series), hits give low values",0.886 (active)
same,normalized growth,"S. cerevisiae deletion strains, locus YNR049C, strain mso1, hits give low values",0.798 (active)
same,normalized growth,"S. cerevisiae deletion strains, locus YOR001W, strain rrp6, hits give low values",0.469 (active)
same,normalized growth,"S. cerevisiae deletion strains, locus YOR070C, strain gyp1, hits give low values",0.569 (active)
same,normalized growth,"S. cerevisiae deletion strains, locus YOR080W, strain dia2, hits give low values",0.627 (active)
same,normalized growth,"S. cerevisiae deletion strains, locus YOR083W, strain WHI5, hits give low values",0.572 (active)
same,normalized growth,"S. cerevisiae deletion strains, locus YOR106W, strain vam3, hits give low values",0.214 (active)
same,normalized growth,"S. cerevisiae deletion strains, locus YOR231W, strain MKK1, hits give low values",0.815 (active)
same,normalized growth,"S. cerevisiae deletion strains, locus YOR265W, strain rbl2, hits give low values",0.619 (active)
same,normalized growth,"S. cerevisiae deletion strains, locus YOR270C, strain vph1, hits give low values",0.24 (active)
same,normalized growth,"S. cerevisiae deletion strains, locus YOR290C, strain snf2, hits give low values",0.589 (active)
same,normalized growth,"S. cerevisiae deletion strains, locus YPL051W, strain arl3, hits give low values",0.481 (active)
same,normalized growth,"S. cerevisiae deletion strains, locus YPL078C, strain atp4, hits give low values",0.534 (active)
same,normalized growth,"S. cerevisiae deletion strains, locus YPL106C, strain sse1, hits give low values",1.14
same,normalized growth,"S. cerevisiae deletion strains, locus YPL240C, strain hsp82, hits give low values",0.544 (active)
same,normalized growth,"S. cerevisiae deletion strains, locus YPL256C, strain CLN2, hits give low values",0.757 (active)
